Assay in all cases: PBM; 200 nM protein, PBS
Conditions in all cases: dsDNA, one strand shown

The target in assay [1] is HESX1 (Homo sapiens, UniProt Q9UBX0 95-180, R165K).
Assay [2] has as its target SHOX (Homo sapiens, UniProt O15266 103-189).
In another assay the target is ALX4 (Homo sapiens, UniProt Q9H161 200-286, Q225E).
Assay [3] has as its target HESX1 (Homo sapiens, UniProt Q9UBX0 95-180).
The next assay addresses MSX2 (Homo sapiens, UniProt P35548 130-214, R199I).
Assay [4] concerns the target ALX1 (Homo sapiens, UniProt Q15699 118-204, L144V).
Assay [5] concerns the target ALX3 (Homo sapiens, UniProt O95076 139-225, N203Q).
Assay [6] has as its target SHOX (Homo sapiens, UniProt O15266 103-189, R173C).
The target in assay [7] is ALX1 (Homo sapiens, UniProt Q15699 118-204, L144R).
ALX1 (Homo sapiens, UniProt Q15699 118-204, L144R), sequence (Q15699 118-204 L144R): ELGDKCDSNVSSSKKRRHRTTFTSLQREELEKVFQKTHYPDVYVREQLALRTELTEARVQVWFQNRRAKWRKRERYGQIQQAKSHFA
Assay [8] addresses ALX3 (Homo sapiens, UniProt O95076 139-225).
Assay [9] addresses PROP1 (Homo sapiens, UniProt O75360 56-141).
Assay [10] addresses HESX1 (Homo sapiens, UniProt Q9UBX0 95-180, R109Q).
For assay [11], the target named is PROP1 (Homo sapiens, UniProt O75360 56-141, R99H).
PROP1 (Homo sapiens, UniProt O75360 56-141, R99H), sequence (O75360 56-141 R99H): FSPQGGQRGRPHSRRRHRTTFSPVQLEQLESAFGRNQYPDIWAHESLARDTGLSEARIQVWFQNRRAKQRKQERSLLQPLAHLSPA
The target in assay [12] is ALX3 (Homo sapiens, UniProt O95076 139-225, L168Q).
ALX3 (Homo sapiens, UniProt O95076 139-225, L168Q), sequence (O95076 139-225 L168Q): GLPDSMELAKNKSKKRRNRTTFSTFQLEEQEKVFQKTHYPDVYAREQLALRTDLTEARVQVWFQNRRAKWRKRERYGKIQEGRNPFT
In assay [13] the target is HESX1 (Homo sapiens, UniProt Q9UBX0 95-180, P111T).
HESX1 (Homo sapiens, UniProt Q9UBX0 95-180, P111T), sequence (Q9UBX0 95-180 P111T): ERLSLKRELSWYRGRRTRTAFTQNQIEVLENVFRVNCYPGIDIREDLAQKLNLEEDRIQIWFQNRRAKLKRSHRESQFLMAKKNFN
Assay [14] deals with ALX3 (Homo sapiens, UniProt O95076 139-225, L168V).
ALX3 (Homo sapiens, UniProt O95076 139-225, L168V), sequence (O95076 139-225 L168V): as the sequence (O95076 139-225 L168Q) above, with Q30V counted along it
The target in assay [15] is PROP1 (Homo sapiens, UniProt O75360 56-141, F88S).
PROP1 (Homo sapiens, UniProt O75360 56-141, F88S), sequence (O75360 56-141 F88S): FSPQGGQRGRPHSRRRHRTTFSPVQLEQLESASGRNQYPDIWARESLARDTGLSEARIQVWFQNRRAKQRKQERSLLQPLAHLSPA
Assay [16] concerns the target HESX1 (Homo sapiens, UniProt Q9UBX0 95-180, F115L).
In assay [17] the target is ALX1 (Homo sapiens, UniProt Q15699 118-204).
ALX1 (Homo sapiens, UniProt Q15699 118-204), sequence (Q15699 118-204): as the sequence (Q15699 118-204 L144R) above, with R27L counted along it
The target in assay [18] is ALX3 (Homo sapiens, UniProt O95076 139-225, N203S).
ALX3 (Homo sapiens, UniProt O95076 139-225, N203S), sequence (O95076 139-225 N203S): as the sequence (O95076 139-225 L168Q) above, with Q30L, N65S counted along it

SHOX (Homo sapiens, UniProt O15266 103-189), sequence (O15266 103-189): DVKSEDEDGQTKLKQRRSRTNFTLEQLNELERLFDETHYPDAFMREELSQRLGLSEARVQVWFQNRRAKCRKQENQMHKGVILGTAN
ALX3 (Homo sapiens, UniProt O95076 139-225, N203Q), sequence (O95076 139-225 N203Q): as the sequence (O95076 139-225 L168Q) above, with Q30L, N65Q counted along it
HESX1 (Homo sapiens, UniProt Q9UBX0 95-180, R165K), sequence (Q9UBX0 95-180 R165K): as the sequence (Q9UBX0 95-180 P111T) above, with T17P, R71K counted along it
HESX1 (Homo sapiens, UniProt Q9UBX0 95-180, R109Q), sequence (Q9UBX0 95-180 R109Q): as the sequence (Q9UBX0 95-180 P111T) above, with R15Q, T17P counted along it
MSX2, sequence (P35548 130-214 R199I): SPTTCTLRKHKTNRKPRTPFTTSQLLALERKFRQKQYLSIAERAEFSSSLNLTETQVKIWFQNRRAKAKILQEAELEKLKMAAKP
ALX1 (Homo sapiens, UniProt Q15699 118-204, L144V), sequence (Q15699 118-204 L144V): as the sequence (Q15699 118-204 L144R) above, with R27V counted along it
HESX1 (Homo sapiens, UniProt Q9UBX0 95-180), sequence (Q9UBX0 95-180): as the sequence (Q9UBX0 95-180 P111T) above, with T17P counted along it
SHOX (Homo sapiens, UniProt O15266 103-189, R173C), sequence (O15266 103-189 R173C): as the sequence (O15266 103-189) above, with R71C counted along it
ALX4, sequence (Q9H161 200-286 Q225E): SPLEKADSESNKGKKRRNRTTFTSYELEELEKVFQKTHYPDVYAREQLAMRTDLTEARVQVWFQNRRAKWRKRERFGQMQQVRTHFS
PROP1 (Homo sapiens, UniProt O75360 56-141), sequence (O75360 56-141): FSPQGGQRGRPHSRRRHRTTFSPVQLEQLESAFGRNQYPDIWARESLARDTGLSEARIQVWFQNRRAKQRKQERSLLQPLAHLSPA
ALX3 (Homo sapiens, UniProt O95076 139-225), sequence (O95076 139-225): as the sequence (O95076 139-225 L168Q) above, with Q30L counted along it
HESX1 (Homo sapiens, UniProt Q9UBX0 95-180, F115L), sequence (Q9UBX0 95-180 F115L): as the sequence (Q9UBX0 95-180 P111T) above, with T17P, F21L counted along it

Consider ATCAATTA, for which the binding signal with HESX1 [1] is 13.5 upbm affinity estimate (log intensity, higher = more binding, comparable within an allelic series); in the assay with SHOX [2] it was 12.6 upbm affinity estimate (log intensity, higher = more binding, comparable within an allelic series); with ALX4, 13.7 upbm affinity estimate (log intensity, higher = more binding, comparable within an allelic series); with HESX1 [3], 13.4 upbm affinity estimate (log intensity, higher = more binding, comparable within an allelic series); with MSX2, 13.1 upbm affinity estimate (log intensity, higher = more binding, comparable within an allelic series); with ALX1 [4], 12 upbm affinity estimate (log intensity, higher = more binding, comparable within an allelic series). Further, the binding signal in the assay with ALX3 [5] is 8.5 upbm affinity estimate (log intensity, higher = more binding, comparable within an allelic series); with SHOX [6], 10.1 upbm affinity estimate (log intensity, higher = more binding, comparable within an allelic series); in the assay with ALX1 [7] it was 11.8 upbm affinity estimate (log intensity, higher = more binding, comparable within an allelic series); in the assay with ALX3 [8], 12.7 upbm affinity estimate (log intensity, higher = more binding, comparable within an allelic series); in the assay with PROP1 [9], 11.8 upbm affinity estimate (log intensity, higher = more binding, comparable within an allelic series); in the assay with HESX1 [10] it was 10.2 upbm affinity estimate (log intensity, higher = more binding, comparable within an allelic series). The binding signal with PROP1 [11] was 12.2 upbm affinity estimate (log intensity, higher = more binding, comparable within an allelic series); in the assay with ALX3 [12], 10.9 upbm affinity estimate (log intensity, higher = more binding, comparable within an allelic series); in the assay with HESX1 [13], 12.1 upbm affinity estimate (log intensity, higher = more binding, comparable within an allelic series); in the assay with ALX3 [14], 10.4 upbm affinity estimate (log intensity, higher = more binding, comparable within an allelic series); with PROP1 [15], 7.84 upbm affinity estimate (log intensity, higher = more binding, comparable within an allelic series); with HESX1 [16], 8.22 upbm affinity estimate (log intensity, higher = more binding, comparable within an allelic series). For the same sequence, the binding signal in the assay with ALX1 [17] was 12.8 upbm affinity estimate (log intensity, higher = more binding, comparable within an allelic series); in the assay with ALX3 [18], 8.66 upbm affinity estimate (log intensity, higher = more binding, comparable within an allelic series).
Take CAATTACC: the binding signal with HESX1 [1] was 12.7 upbm affinity estimate (log intensity, higher = more binding, comparable within an allelic series); in the assay with SHOX [2], 11.8 upbm affinity estimate (log intensity, higher = more binding, comparable within an allelic series); in the assay with ALX4, 12.9 upbm affinity estimate (log intensity, higher = more binding, comparable within an allelic series); in the assay with HESX1 [3] it was 12.6 upbm affinity estimate (log intensity, higher = more binding, comparable within an allelic series); in the assay with MSX2, 12.7 upbm affinity estimate (log intensity, higher = more binding, comparable within an allelic series); with ALX1 [4], 11.6 upbm affinity estimate (log intensity, higher = more binding, comparable within an allelic series). Further, the binding signal with ALX3 [5] was 8.27 upbm affinity estimate (log intensity, higher = more binding, comparable within an allelic series); with SHOX [6], 9.24 upbm affinity estimate (log intensity, higher = more binding, comparable within an allelic series); with ALX1 [7], 11.3 upbm affinity estimate (log intensity, higher = more binding, comparable within an allelic series); with ALX3 [8], 12.4 upbm affinity estimate (log intensity, higher = more binding, comparable within an allelic series); in the assay with PROP1 [9], 11.3 upbm affinity estimate (log intensity, higher = more binding, comparable within an allelic series); with HESX1 [10] it was 8.97 upbm affinity estimate (log intensity, higher = more binding, comparable within an allelic series). The binding signal with PROP1 [11] is 11.5 upbm affinity estimate (log intensity, higher = more binding, comparable within an allelic series); in the assay with ALX3 [12], 10.3 upbm affinity estimate (log intensity, higher = more binding, comparable within an allelic series); with HESX1 [13] it was 10.9 upbm affinity estimate (log intensity, higher = more binding, comparable within an allelic series); in the assay with ALX3 [14], 9.72 upbm affinity estimate (log intensity, higher = more binding, comparable within an allelic series); in the assay with PROP1 [15] it was 7.4 upbm affinity estimate (log intensity, higher = more binding, comparable within an allelic series); with HESX1 [16], 7.62 upbm affinity estimate (log intensity, higher = more binding, comparable within an allelic series). For the same sequence, the binding signal with ALX1 [17] was 12.4 upbm affinity estimate (log intensity, higher = more binding, comparable within an allelic series); with ALX3 [18] it was 8.36 upbm affinity estimate (log intensity, higher = more binding, comparable within an allelic series).
Turning to ATAATTGA, the binding signal in the assay with HESX1 [1] is 13.1 upbm affinity estimate (log intensity, higher = more binding, comparable within an allelic series); with SHOX [2] it was 12.3 upbm affinity estimate (log intensity, higher = more binding, comparable within an allelic series); in the assay with ALX4, 13.3 upbm affinity estimate (log intensity, higher = more binding, comparable within an allelic series); in the assay with HESX1 [3] it was 13.1 upbm affinity estimate (log intensity, higher = more binding, comparable within an allelic series); with MSX2, 12.8 upbm affinity estimate (log intensity, higher = more binding, comparable within an allelic series); with ALX1 [4], 11.7 upbm affinity estimate (log intensity, higher = more binding, comparable within an allelic series). The binding signal with ALX3 [5] was 8.47 upbm affinity estimate (log intensity, higher = more binding, comparable within an allelic series); with SHOX [6] it was 9.68 upbm affinity estimate (log intensity, higher = more binding, comparable within an allelic series); with ALX1 [7], 11.5 upbm affinity estimate (log intensity, higher = more binding, comparable within an allelic series); with ALX3 [8], 12.5 upbm affinity estimate (log intensity, higher = more binding, comparable within an allelic series); with PROP1 [9] it was 11.6 upbm affinity estimate (log intensity, higher = more binding, comparable within an allelic series); with HESX1 [10], 9.23 upbm affinity estimate (log intensity, higher = more binding, comparable within an allelic series). For the same sequence, the binding signal with PROP1 [11] was 11.8 upbm affinity estimate (log intensity, higher = more binding, comparable within an allelic series); with ALX3 [12], 10.7 upbm affinity estimate (log intensity, higher = more binding, comparable within an allelic series); with HESX1 [13], 11.7 upbm affinity estimate (log intensity, higher = more binding, comparable within an allelic series); with ALX3 [14], 10.2 upbm affinity estimate (log intensity, higher = more binding, comparable within an allelic series); with PROP1 [15], 7.86 upbm affinity estimate (log intensity, higher = more binding, comparable within an allelic series); with HESX1 [16], 8.13 upbm affinity estimate (log intensity, higher = more binding, comparable within an allelic series). Also, the binding signal with ALX1 [17] is 12.3 upbm affinity estimate (log intensity, higher = more binding, comparable within an allelic series); in the assay with ALX3 [18], 8.62 upbm affinity estimate (log intensity, higher = more binding, comparable within an allelic series).
On to CCTAATTA, for which the binding signal was 13.4 upbm affinity estimate (log intensity, higher = more binding, comparable within an allelic series) in the assay with HESX1 [1]; 13 upbm affinity estimate (log intensity, higher = more binding, comparable within an allelic series) with SHOX [2]; 14.1 upbm affinity estimate (log intensity, higher = more binding, comparable within an allelic series) with ALX4; 13.3 upbm affinity estimate (log intensity, higher = more binding, comparable within an allelic series) with HESX1 [3]; 13.2 upbm affinity estimate (log intensity, higher = more binding, comparable within an allelic series) with MSX2; 12.2 upbm affinity estimate (log intensity, higher = more binding, comparable within an allelic series) with ALX1 [4]. The binding signal was 8.45 upbm affinity estimate (log intensity, higher = more binding, comparable within an allelic series) with ALX3 [5]; 10.4 upbm affinity estimate (log intensity, higher = more binding, comparable within an allelic series) with SHOX [6]; 11.8 upbm affinity estimate (log intensity, higher = more binding, comparable within an allelic series) with ALX1 [7]; 12.9 upbm affinity estimate (log intensity, higher = more binding, comparable within an allelic series) with ALX3 [8]; 12.1 upbm affinity estimate (log intensity, higher = more binding, comparable within an allelic series) with PROP1 [9]; 9.96 upbm affinity estimate (log intensity, higher = more binding, comparable within an allelic series) with HESX1 [10]. In addition, the binding signal with PROP1 [11] was 12.2 upbm affinity estimate (log intensity, higher = more binding, comparable within an allelic series); in the assay with ALX3 [12] it was 11.2 upbm affinity estimate (log intensity, higher = more binding, comparable within an allelic series); in the assay with HESX1 [13] it was 12 upbm affinity estimate (log intensity, higher = more binding, comparable within an allelic series); with ALX3 [14], 10.8 upbm affinity estimate (log intensity, higher = more binding, comparable within an allelic series); with PROP1 [15] it was 7.86 upbm affinity estimate (log intensity, higher = more binding, comparable within an allelic series); with HESX1 [16], 8.21 upbm affinity estimate (log intensity, higher = more binding, comparable within an allelic series). Also, the binding signal with ALX1 [17] is 12.9 upbm affinity estimate (log intensity, higher = more binding, comparable within an allelic series); with ALX3 [18] it was 8.58 upbm affinity estimate (log intensity, higher = more binding, comparable within an allelic series).
